Measurements published in PubChem BioAssay AID1159580 (chemical genetic matrix, 2015).
Several values for one entry are separate records, joined by “and”; a condition that tells them apart may be missing. Equal entries are not always repeated. In all, about 5,500 compounds went through this assay and about 2,000 (36%) were called active. Not shown: some 18% with an inconclusive outcome. No stated cut-off is given here; in the data, active means normalized growth mostly below about 0.91 (no sharp cut-off); inconclusive means no clear call, values can overlap the other calls; inactive means mostly above about 0.92. This is one part of the list.

Experiment: chemical genetic growth profiling, strain panel (AID 1159580);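 further: tested at 20 µM; growth read once vehicle control cultures reached saturation at 30 °C; 1 = growth at the plate median or of vehicle wells; lower values mean less growth of the strain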
Details: S. cerevisiae deletion strains, growth OD

Measured: normalized growth

CC(C)=CC1C(C(=O)OCc2cccc(Oc3ccccc3)c2)C1(C)C (configuration not stated)
inactive: locus YAL021C, strain ccr4, hits give low values 1.01 | locus YAL026C, strain drs2, hits give low values 1.02 | locus YAL030W, strain snc1, hits give low values 1.01 | locus YBL061C, strain skt5, hits give low values 1.01 | locus YBR009C, strain hhf1, hits give low values 1.01 | locus YBR021W, strain FUR4, hits give low values 0.998 | locus YBR023C, strain chs3, hits give low values 1.01 | locus YBR171W, strain sec66, hits give low values 1.02 | locus YBR229C, strain ROT2, hits give low values 0.947 | locus YBR231C, strain swc5, hits give low values 0.994 | locus YBR279W, strain paf1, hits give low values 1 | locus YCL011C, strain gbp2, hits give low values 1.01 | locus YCL016C, strain dcc1, hits give low values 1.01 | locus YCL029C, strain bik1, hits give low values 0.972 | locus YCL069W, strain vba3, hits give low values 1.01 | locus YCR088W, strain abp1, hits give low values 1.01 | locus YDL005C, strain med2, hits give low values 1.01 | locus YDL035C, strain GPR1, hits give low values 0.965 | locus YDL040C, strain nat1, hits give low values 1 | locus YDL074C, strain BRE1, hits give low values 1.01 | locus YDL101C, strain DUN1, hits give low values 0.997 | locus YDL185W, strain tfp1, hits give low values 0.968 | locus YDL192W, strain arf1, hits give low values 0.987 | locus YDR001C, strain nth1, hits give low values 1.01 | locus YDR069C, strain doa4, hits give low values 0.99 | locus YDR101C, strain arx1, hits give low values 0.967 | locus YDR137W, strain rgp1, hits give low values 0.993 | locus YDR150W, strain NUM1, hits give low values 0.993 | locus YDR159W, strain sac3, hits give low values 1.02 | locus YDR162C, strain NBP2, hits give low values 0.964 | locus YDR195W, strain ref2 0.98 | locus YDR297W, strain sur2, hits give low values 1 | locus YDR318W, strain mcm21, hits give low values 0.986 | locus YDR334W, strain swr1, hits give low values 1.01 | locus YDR335W, strain msn5, hits give low values 1.02 | locus YDR388W, hits give low values 0.983 | locus YDR392W, strain spt3, hits give low values 1.02 | locus YDR502C, strain sam2, hits give low values 0.992 | locus YEL003W, strain gim4, hits give low values 1.01 | locus YEL037C, strain rad23, hits give low values 1.01 | locus YEL061C, strain CIN8 (second series), hits give low values 1.01 | locus YEL061C, strain CIN8, hits give low values 0.995 | locus YER015W, strain faa2, hits give low values 1.01 | locus YER016W, strain bim1, hits give low values 1.01 | locus YER110C, hits give low values 0.978 | locus YER111C, strain swi4, hits give low values 1.01 | locus YER155C, strain BEM2 (second series), hits give low values 1.02 | locus YER155C, strain BEM2, hits give low values 0.998 | locus YER167W, strain BCK2, hits give low values 0.99 | locus YFR010W, strain ubp6, hits give low values 0.997 | locus YGL078C, strain dbp3, hits give low values 0.987 | locus YGL086W, strain mad1, hits give low values 0.996 | locus YGL167C, strain pmr1, hits give low values 1.02 | locus YGL173C, strain kem1, hits give low values 1 | locus YGL227W, strain vid30, hits give low values 1.01 | locus YGL240W, strain doc1, hits give low values 1.03 | locus YGL248W, strain PDE1, hits give low values 1.01 | locus YGL253W, strain hxk2, hits give low values 1.01 | locus YGR078C, strain PAC10, hits give low values 1.01 | locus YGR135W, strain pre9, hits give low values 0.982 | locus YGR229C, strain SMI1, hits give low values 0.99 | locus YGR252W, strain gcn5, hits give low values 0.991 | locus YHR013C, strain ard1, hits give low values 1.01 | locus YHR027C, strain rpn1, hits give low values 1.01 | locus YHR030C, strain SLT2, hits give low values 0.987 and 0.975 | locus YHR079C, strain IRE1 (second series), hits give low values 0.99 | locus YHR079C, strain IRE1, hits give low values 0.979 | locus YHR094C, strain hxt1, hits give low values 0.988 | locus YHR129C, strain ARP1, hits give low values 0.991 | locus YHR142W, strain chs7, hits give low values 1 | locus YHR200W, strain rpn10, hits give low values 0.976 | locus YIL066C, strain RNR3, hits give low values 0.96 | locus YIL073C, strain SPO22, hits give low values 1 | locus YIL125W, strain kgd1, hits give low values 0.976 | locus YIR030C, strain dcg1, hits give low values 0.982 | locus YJL092W, strain hpr5, hits give low values 1.01 | locus YJL095W, strain BCK1 (second series), hits give low values 1 | locus YJL095W, strain BCK1, hits give low values 1.06 and 0.979 | locus YJL115W, strain asf1, hits give low values 1.02 | locus YJL129C, strain trk1, hits give low values 1.03 | locus YJL134W, strain LCB3, hits give low values 0.987 | locus YJL154C, strain vps35, hits give low values 1.01 | locus YJL164C, strain tpk1, hits give low values 1.01 | locus YJL166W, strain qcr8, hits give low values 1 | locus YJL168C, strain set2, hits give low values 0.994 | locus YJL187C, strain SWE1 (second series), hits give low values 1.04 | locus YJR043C, strain POL32, hits give low values 0.971 | locus YJR066W, strain TOR1, hits give low values 0.896 | locus YKL009W, strain mrt4, hits give low values 0.977 | locus YKL068W, hits give low values 0.987 | locus YKL085W, strain MDH1 (second series), hits give low values 1 | locus YKL085W, strain MDH1, hits give low values 1 | locus YKL160W, strain elf1, hits give low values 1.02 | locus YKL190W, strain CNB1, hits give low values 0.997 | locus YKR001C, strain vps1, hits give low values 0.992 | locus YKR026C, strain gcn3, hits give low values 1.01 | locus YKR091W, strain srl3, hits give low values 1.01 | locus YLL001W, strain dnm1, hits give low values 1.02 | locus YLL026W, hits give low values 1.01 | locus YLL041C, strain sdh2, hits give low values 1.02 | locus YLR027C, strain aat2, hits give low values 1.01 | locus YLR039C, strain RIC1, hits give low values 0.972 | locus YLR058C, strain SHM2, hits give low values 0.993 | locus YLR102C, strain apc9, hits give low values 0.991 | locus YLR113W, strain HOG1, hits give low values 0.998 | locus YLR221C, strain rsa3, hits give low values 1.01 | locus YLR258W, strain gsy2, hits give low values 1.01 | locus YLR262C, strain YPT6 (second series), hits give low values 1.01 | locus YLR262C, strain YPT6, hits give low values 0.927 | locus YLR268W, strain sec22, hits give low values 0.993 | locus YLR320W, strain mms22, hits give low values 1.01 | locus YLR330W, strain CHS5, hits give low values 0.984 | locus YLR342W, strain FKS1 (second series), hits give low values 0.959 | locus YLR342W, strain FKS1, hits give low values 1.01 | locus YLR357W, strain rsc2, hits give low values 1.01 | locus YLR370C, strain arc18, hits give low values 1.03 | locus YLR371W, strain rom2, hits give low values 0.972 | locus YLR384C, strain iki3, hits give low values 1.02 | locus YLR418C, strain cdc73, hits give low values 0.985 | locus YML016C, strain PPZ1, hits give low values 0.993 | locus YML032C, strain rad52, hits give low values 0.983 | locus YML120C, strain ndi1, hits give low values 1.01 | locus YML124C, strain tub3, hits give low values 0.995 | locus YMR058W, strain fet3, hits give low values 1.02 | locus YMR078C, strain ctf18, hits give low values 0.972 | locus YMR125W, strain sto1, hits give low values 1.02 | locus YMR129W, hits give low values 1 | locus YMR205C, strain PFK2, hits give low values 0.993 | locus YMR223W, strain ubp8, hits give low values 0.983 | locus YMR231W, strain pep5, hits give low values 1.01 | locus YMR307W, strain GAS1, hits give low values 1.02 | locus YNL067W, strain RPL9B, hits give low values 1.04 | locus YNL071W, strain lat1, hits give low values 1.01 | locus YNL183C, strain NPR1, hits give low values 0.934 | locus YNL209W, strain ssb2, hits give low values 0.998 | locus YNL233W, strain BNI4, hits give low values 1.05 | locus YNL248C, strain rpa49, hits give low values 0.994 | locus YNL250W, strain rad50, hits give low values 0.982 | locus YNL271C, strain bni1, hits give low values 0.971 | locus YNL298W, strain CLA4, hits give low values 0.986 | locus YNL307C, strain MCK1, hits give low values 0.983 | locus YNL322C, strain KRE1 (second series), hits give low values 1.01 | locus YNR049C, strain mso1, hits give low values 1.01 | locus YNR052C, strain pop2, hits give low values 0.988 | locus YOL006C, strain TOP1, hits give low values 1.12 | locus YOL012C, strain htz1 1.31 | locus YOL147C, strain pex11, hits give low values 0.988 | locus YOR001W, strain rrp6, hits give low values 0.988 | locus YOR061W, strain CKA2, hits give low values 0.977 | locus YOR069W, strain VPS5, hits give low values 0.992 | locus YOR070C, strain gyp1, hits give low values 1 | locus YOR080W, strain dia2, hits give low values 1.01 | locus YOR083W, strain WHI5, hits give low values 1 | locus YOR106W, strain vam3, hits give low values 0.938 | locus YOR136W, strain idh2, hits give low values 0.996 | locus YOR144C, strain elg1, hits give low values 0.971 | locus YOR184W, strain ser1, hits give low values 0.992 | locus YOR231W, strain MKK1, hits give low values 0.989 | locus YOR265W, strain rbl2, hits give low values 0.996 | locus YOR270C, strain vph1, hits give low values 0.948 | locus YOR290C, strain snf2, hits give low values 1.02 | locus YOR316C, strain cot1, hits give low values 0.985 | locus YPL051W, strain arl3, hits give low values 0.995 | locus YPL078C, strain atp4, hits give low values 1.02 | locus YPL106C, strain sse1, hits give low values 1.04 | locus YPL240C, strain hsp82, hits give low values 1.01 | locus YPL256C, strain CLN2, hits give low values 0.995 | locus YPR119W, strain clb2, hits give low values 0.988 | locus YPR141C, strain kar3, hits give low values 0.982 | locus YPR163C, strain tif3, hits give low values 0.97 | locus YPR167C, strain met16, hits give low values 0.983 | strain wtn01, hits give low values 0.995
